These results are taken from the supplement of paper PMC9135407.

Several values for one entry are separate records, joined by “and”; a condition that tells them apart may be missing. Identical values can stand only once. Counter-ions that a name gives are not always drawn. Out of some 5,800 compounds screened, about 620 (11%) showed activity. The full list was thinned out, with actives kept by preference. Values without a mark were called inactive.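 Rule for the calls: active = score above a cut-off or among the top three wells of a plate; in these data no inactive exceeds 0.85.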 Bounds are passed on as bounds.

This assay deals with primary human hepatic stellate cells (donor 1). Nature of the assay: scaled lipid accumulation score (0 = DMSO-like, 1 = nortriptyline-like); higher = stronger HSC inactivation (lipid re-accumulation), active = hit call of the paper. Conditions: 48 h.
The mark [1] stands for this setting: library stock concentration: 10 mM.
Setting [2] is: library stock concentration: 1 mM.
Where [3] appears, read: library stock concentration: 80 uM.
The mark [4] stands for this setting: library stock concentration: 400 uM.
Where [5] appears, read: library stock concentration: 2 mM.
The mark [6] stands for this setting: library stock concentration: 3.33 mM.
The mark [7] stands for this setting: library stock concentration: 6.2 mM.

In the case of `Cc1ncc(COP(=O)([O-])[O-])c(CN(CCN(CC(=O)O)Cc2c(COP(=O)([O-])O)cnc(C)c2O)CC(=O)O)c1O.[Mn].[Na+].[Na+].[Na+]`, the “scaled lipid accumulation score” value under setting [1] was 0.072. Regarding `CC(C)CCCCCCC/C=C\C(=O)O` [cis-.DELTA.2-11-methyl-Dodecenoic Acid], the “scaled lipid accumulation score” value under setting [2] is 0.068. For the compound `CCOc1ccc(Nc2nc(-c3c(C)nc4ccccn34)cs2)cc1`, under setting [1], the “scaled lipid accumulation score” value was 0.446. On to `CCCCC[C@H](O)/C=C/[C@H]1[C@H](O)CC(=O)[C@@H]1CC(=O)CCCCC(=O)O` [6-keto Prostaglandin E1], for which the “scaled lipid accumulation score” value under setting [2] is at most 0. As to `O=C(NC1CC1)c1cccc(-c2ccc3c(NC(=O)C4CC4)n[nH]c3c2)c1`, the “scaled lipid accumulation score” value was at most 0 under setting [3], at most 0 under setting [4], at most 0 under setting [5] and at most 0 under setting [1]. For the compound `C[C@H](Nc1ncnc2nc[nH]c12)c1cc2cccc(Cl)c2c(=O)n1-c1ccccc1`, the “scaled lipid accumulation score” value was at most 0 under setting [6] and at most -0.001 under setting [1].

For `CCN(CC)CCNC(=O)c1ccc(NC(C)=O)cc1` [Acecainide hydrochloride], where the note is “library stock concentration: 6.4 mM”, the “scaled lipid accumulation score” value is at most 0. Regarding `CCN(CC)Cc1ccc2cc(COC(=O)Nc3ccc(C(=O)NO)cc3)ccc2c1.Cl.O` [Givinostat (ITF2357)], the “scaled lipid accumulation score” value is, setting by setting: under setting [6], 0.903 (active); under setting [1], 0.897 (active). On the same counts, the results for `CCCCN(Cc1ccc(C(=O)NO)cc1)C(=O)Nc1ccccc1` [Nexturastat A] are at most -0.009 and 0.176. As to `CCN(CC)CCNC(=O)c1ccc(NC(C)=O)cc1` [N-Acetylprocainamide hydrochloride], the “scaled lipid accumulation score” value under setting [1] is at most 0. Regarding `COc1ccc(S(=O)(=O)N2c3ccc(Cl)cc3[C@](O)(c3ccccc3Cl)[C@@H]2C(=O)N2CCC[C@H]2C(N)=O)cc1OC`, the “scaled lipid accumulation score” value under setting [1] is 0.02. On the same count and under the same terms, then `O=C(O)c1cc(=O)c2cccc(O)c2[nH]1` [Xanthurenic acid], with at most 0. For `O=C(Nc1cc2cc[nH]c2cn1)c1ccccc1`, the “scaled lipid accumulation score” value is at most -0.009 under setting [6] and at most 0 under setting [1].

Regarding `CCN1CCN(Cc2ccc(Nc3ncc4c(n3)N(C)c3ccccc3C(=O)N4C)cc2C(F)(F)F)CC1`, the “scaled lipid accumulation score” value was 0.012 under setting [3], 0.132 under setting [4], 0.243 under setting [5] and 0.479 under setting [1]. `CCN1CCN(Cc2ccc(NC(=O)c3ccc(C)c(Oc4ccnc5[nH]ccc45)c3)cc2C(F)(F)F)CC1`: the “scaled lipid accumulation score” value is, setting by setting: under setting [3], 0.069; under setting [4], 0.308; under setting [5], 0.809; under setting [1], 0.792.

As to `COC(=O)N1CCN(Cc2cccc(NC(=O)Nc3ccc(C)nc3)c2F)CC1`, the “scaled lipid accumulation score” value is, setting by setting: under setting [6], at most 0; under setting [1], 0.038. Consider `CCN1CCN(Cc2ccc(NC(=O)c3ccc(C)c(/C=C/c4cnc5[nH]ccc5c4OC)c3)cc2C(F)(F)F)CC1`, for which the “scaled lipid accumulation score” value runs as follows: under setting [5], 0.888 (active); under setting [1], 1.11 (active). With `Cc1ccc(C(=O)Nc2ccc(CN3CCN(C)CC3)c(C(F)(F)F)c2)cc1C#Cc1cnc2[nH]ncc2c1`, the “scaled lipid accumulation score” value was 0.479 under setting [6] and 0.258 under setting [1]. For `Cc1ccc(C(=O)Nc2ccc(CN3CCN(C)CC3)c(C(F)(F)F)c2)cc1C#Cc1cnc2cccnn12` [listing 1 of 3 here], under setting [6], the “scaled lipid accumulation score” value was 1.06 (active). As to `Cc1ccc(C(=O)Nc2ccc(CN3CCN(C)CC3)c(C(F)(F)F)c2)cc1C#Cc1cnc2cccnn12` [listing 2 of 3 here], the “scaled lipid accumulation score” value under setting [4] was 0.949 (active), the “scaled lipid accumulation score” value under setting [5] is 1.1 (active) and the “scaled lipid accumulation score” value under setting [1] was 1.14 (active). With `Cc1ccc(C(=O)Nc2ccc(CN3CCN(C)CC3)c(C(F)(F)F)c2)cc1C#Cc1cnc2cccnn12` [listing 3 of 3 here], the “scaled lipid accumulation score” value is 0.459 under setting [3] and 0.533 under setting [1].

With `CCCCC/C=C\C/C=C\CCCC/C=C\CCCC(=O)O` [5(Z),11(Z),14(Z)-Eicosatrienoic Acid], under setting [2], the “scaled lipid accumulation score” value was at most 0.

Regarding `CC(S)C(=O)NCC(=O)O` (stereo not drawn) [Tiopronin], the “scaled lipid accumulation score” value was at most 0 under setting [6] and at most 0 under setting [1]. Regarding `CC(S)C(=O)NCC(=O)O` (stereo not drawn), the “scaled lipid accumulation score” value under setting [1] is at most 0. With `CCCCCCCC/C=C\CCCCCCCCCCCC(=O)O` [13(Z)-Docosenoic Acid], the “scaled lipid accumulation score” value under setting [2] was 0.016. On to `CCC(CO)Nc1nc(NCc2ccccc2)c2ncn(C(C)C)c2n1` [Roscovitine, (S)-Isomer], for which the “scaled lipid accumulation score” value under setting [6] is at most 0. As to `CC1(C)S[C@@H]2[C@H](/N=C/N3CCCCCC3)C(=O)N2[C@H]1C(=O)O`, the “scaled lipid accumulation score” value under setting [1] was at most 0.

Consider `CCCCC[C@@](C)(O)/C=C/[C@H]1C=CC(=O)[C@@H]1C/C=C\CCCC(=O)O` [15(R)-15-methyl Prostaglandin A2], for which the “scaled lipid accumulation score” value under setting [2] is at most 0. `CCCCc1c(-c2ccc(O)cc2)[nH]c2nccnc12` [Aloisine A, RP107]: the “scaled lipid accumulation score” value under setting [6] is at most 0. For the compound `O=C(O)COc1cccc(-c2ocnc2-c2nc(-c3ccccc3)c(-c3ccccc3)o2)c1`, the “scaled lipid accumulation score” value under setting [1] was at most -0.006. Still for that read-out and setting: then `O=C(O)C=CC(=O)O.OCCOCCN1CCN(C2=Nc3ccccc3Sc3ccccc32)CC1.OCCOCCN1CCN(C2=Nc3ccccc3Sc3ccccc32)CC1` [Quetiapine Fumarate], with 1.06 (active). For `OCCOCCN1CCN(C2=Nc3ccccc3Sc3ccccc32)CC1` [Quetiapine fumarate], under “library stock concentration: 2.3 mM”, the “scaled lipid accumulation score” value is 0.28.

As for `OCCOCCN1CCN(C2=Nc3ccccc3Sc3ccccc32)CC1`, under setting [1], the “scaled lipid accumulation score” value was 0.251. As for `OCCOCCN1CCN(C2=Nc3ccccc3Sc3ccccc32)CC1` [Quetiapine Fumarate], the “scaled lipid accumulation score” value under setting [6] is 0.061. Turning to `CN1CCN(C2=Nc3ccccc3Sc3ccc(Cl)cc32)CC1` [Clothiapine], the “scaled lipid accumulation score” value (library stock concentration: 5.8 mM) is 0.413. Take `OCCOCCN1CCN(C2=Nc3ccccc3Sc3ccccc32)CC1` [Quetiapine]: the “scaled lipid accumulation score” value (library stock concentration: 5.2 mM) is at most 0. For the compound `CCCCC[C@@H](O)/C=C/[C@H]1C(=O)C[C@H](O)[C@@H]1C/C=C\CCCC(=O)O` [15(R)-Prostaglandin D2], the “scaled lipid accumulation score” value under setting [2] is at most 0. For the compound `O=C([O-])[C@H]1/C(=C/CO)O[C@@H]2CC(=O)N21.[Li+]` [Clavulanate lithium], the “scaled lipid accumulation score” value (library stock concentration: 9.7 mM) was at most 0. For the compound `CCS(=O)(=O)Nc1ccc2[nH]c(O)c(C(=Nc3ccc(CN4CCCCC4)cc3)c3ccccc3)c2c1` [Hesperadin], the “scaled lipid accumulation score” value was at most 0 under setting [6] and 0.147 under setting [1]. Consider `Cl.N=C(N)NCCC[C@H](N)C(=O)O`, for which, under setting [1], the “scaled lipid accumulation score” value was at most 0. As to `O=S(=O)(O)Oc1ccc(C(c2ccc(OS(=O)(=O)O)cc2)c2ccccn2)cc1` [Sodium Picosulfate], the “scaled lipid accumulation score” value is, setting by setting: under setting [6], at most 0; under setting [1], at most -0.001. `Cc1ccc(C(=O)Nc2cccc(C(F)(F)F)c2)cc1Nc1cncc(C(N)=O)c1`: the “scaled lipid accumulation score” value is, setting by setting: under setting [3], at most 0; under setting [4], 0.035; under setting [5], at most 0; under setting [1], 0.142. `Cc1ccc(C(=O)Nc2cccc(C(F)(F)F)c2)cc1Nc1nc(-c2cccnc2)nc2c1cnn2C` [listing 1 of 2 here]: the “scaled lipid accumulation score” value is 0.942 (active) under setting [6] and 0.959 (active) under setting [1]. For the compound `Cc1ccc(C(=O)Nc2cccc(C(F)(F)F)c2)cc1Nc1nc(-c2cccnc2)nc2c1cnn2C` [listing 2 of 2 here], the “scaled lipid accumulation score” value runs as follows: under setting [3], at most -0.016; under setting [4], at most -0.016; under setting [5], at most -0.016; under setting [1], 0.726. With `Nc1ncnc2c1ncn2[C@@H]1O[C@H](COP(=O)(O)CP(=O)(O)OP(=O)(O)O)[C@H](O)C1O` (stereo partly drawn) [alpha,beta-Methylene adenosine 5'-triphosphate dilithium], under setting [1], the “scaled lipid accumulation score” value was 0.242.

In the case of `CCCCC/C=C\C/C=C\C/C=C\C/C=C\CCCC(=O)S[C@H](COCCCCCCCCCCCCCCCC)COP(=O)([O-])OCC[N+](C)(C)C` [Arachidonoyl thio-PC], under setting [2], the “scaled lipid accumulation score” value is at most 0. On the same count and under the same terms, then `CC(/C=C/C(=O)NO)=C\[C@@H](C)C(=O)c1ccc(N(C)C)cc1` [Trichostatin A], with 0.793 (active).

Turning to `CC(C=CC(=O)NO)=CC(C)C(=O)c1ccc(N(C)C)cc1` (stereo not drawn) [Trichostatin A (TSA)], the “scaled lipid accumulation score” value was 0.515 under setting [6] and 0.663 under setting [1]. As for `CC(/C=C/C(=O)NO)=C\[C@@H](C)C(=O)c1ccc(N(C)C)cc1` [Trichostatin-A], under “library stock concentration: 16.5 mM”, the “scaled lipid accumulation score” value is 0.589. With `CCCSc1nc(N[C@@H]2C[C@H]2c2ccc(F)c(F)c2)c2nnn([C@@H]3C[C@H](OCCO)[C@@H](O)[C@H]3O)c2n1` [Ticagrelor], the “scaled lipid accumulation score” value under setting [6] was at most 0 and the “scaled lipid accumulation score” value under setting [1] is 0.193. In the case of `CSc1nc(N)c2ncn([C@@H]3O[C@H](COP(=O)(O)OP(=O)(O)O)[C@H](O)C3O)c2n1` (stereo partly drawn), the “scaled lipid accumulation score” value under setting [1] is 0.082. Same read-out and setting: then `CO/N=C1\C[C@]2(C[C@@H]3C[C@@H](C/C=C(\C)C[C@@H](C)/C=C/C=C4\CO[C@@H]5[C@H](O)C(C)=C[C@@H](C(=O)O3)[C@]45O)O2)O[C@H](/C(C)=C/C(C)C)[C@H]1C`, with at most 0; and `OC[C@H]1O[C@@H](n2cnc3c(N[C@H]4CCC[C@@H]4O)ncnc32)[C@@H](O)C1O` (stereo partly drawn) [Adenosine, N-(2-hydroxycyclopentyl)-, (1S-trans)- [CAS]], with at most 0. On the same count and under the same terms, then `CN(C)CCC[C@@]1(c2ccc(F)cc2)OCc2cc(C#N)ccc21`, with 0.614. On to `CN(C)CCCC1(c2ccc(F)cc2)OCc2cc(C#N)ccc21` (stereo not drawn) [Citalopram], for which the “scaled lipid accumulation score” value by setting is: under setting [7], 0.446 and 0.566; under setting [1], 0.51. Regarding `CN(C)CCC[C@@]1(c2ccc(F)cc2)OCc2cc(C#N)ccc21` [Escitalopram], the “scaled lipid accumulation score” value under setting [7] was 0.197. With `CN(C)CCC[C@@]1(c2ccc(F)cc2)OCc2cc(C#N)ccc21` [Escitalopram Oxalate], the “scaled lipid accumulation score” value was at most 0 under setting [6] and 0.644 under setting [1]. With `CN(C)CCCC1(c2ccc(F)cc2)OCc2cc(C#N)ccc21` (stereo not drawn) [Citalopram hydrobromide], the “scaled lipid accumulation score” value under setting [1] is 0.259 and 0.597. On to `CN(C)CCCC1(c2ccc(F)cc2)OCc2cc(C#N)ccc21` (stereo not drawn) [Citalopram Hydrobromide], for which the “scaled lipid accumulation score” value is at most 0. For `Br.CN(C)CCCC1(c2ccc(F)cc2)OCc2cc(C#N)ccc21` (stereo not drawn) [Citalopram hydrobromide], the “scaled lipid accumulation score” value under setting [1] is 0.952 (active).
